Inconclusive results are not listed. Where a call stands in place of a potency, no number is given. The source made the active and inactive calls. The call rests on the fitted dose curve; in most records, active means well fitted cell-killing curve with a large enough effect; inconclusive means small, poorly fitted or top-dose-only effect; inactive means flat fitted curve, though single readings scatter.
assay: Identifying Small Molecule Inhibitors of Pancreatic Cancer Stem Cells (SN12C, Adherent) (AID 1259358); details: viability/growth inhibition; series mostly up to 46.1 µM;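 further: cell survival measured after 48 h of compound exposure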
Source text: Progenitor-like cancer cells, often referred to as cancer stem cells (CSC), are believed to be the drivers of therapeutic resistance and rapid recurrence. CSCs are postulated to reside in specific niches characterized by low oxygen tension, limited nutrient supply, and high redox load. Selectively targeting CSC, alone or in combination with cytotoxic agents, as a means to produce durable remissions is an appealing concept. Modeling these cells in in vitro setting is an important step in finding new therapies and/or targets. Multiple reports highlight that forcing cells in culture into 3-dimensionaly architectures (spheroids) re-establishes key progenitor-like transcriptional signatures. Pancreatic cancer is among the diseases with the most dismal outlook which is driven, largely, by recurance following front-line therapies. […] In hopes of deriving new insight into the targeting of these pancreatic CSCs we examined three established pancreatic cancer cell lines in cytotoxicity assays versus a collection of approved and investigational drugs. Importantly, we screened these lines as traditional monolayer (2D) and spheroid (3D) formats to gain an appreciation of agents with differential activity.
Multicellular tumor spheroids from Panc1, MiaPaCa-2, and the primary low-passage tissue culture line SB.06 were seeded in stem cell media (SCM) in nonadherent 6-well plates coated with hydrogel (Corning Life Sciences, Chelmsford, Mass) and pancreatic spheres generated for 14 days before screening. Cells were seeded into 1536-well solid-bottom white tissue culture treated Greiner Bio One Plates (789173-F) using a MultiDrop Combi (Thermofisher Scientific) dispenser and a small sterile cassette. One column was media alone to be used as a :"no cells" control. The plates were then covered with sterilized stainless steel gasketed lids from Kalypsys. After allowing cells to attach for 4 hours, 23 nL of test compound or control (negative control DMSO and positive control 9.2 uM Bortezomib-final) were added from a 1536-well polypropylene compound source plate to each well using a 1536 head pin tool from Kalypsys. Cells were then incubated for 48 hours at 37C, 95% relative humidity and 5% CO2. After 48 hours, plates were removed from the incubator and 3 uL of CellTiter-Glo (Promega) was added using an Aurora Flying Reagent Dispenser Bioraptor. Plates were incubated at room temperature for 10 minutes prior to reading the luminescence on the Viewlux (PerkinElmer). The relative luciferase units are used to calculate the percent activity using the activity of DMSO in the cells and no cells columns for normalization of no inhibition and full inhibition respectively.
Potency means the concentration at half of the fitted maximal effect.

Structure (SMILES) | Potency
COC[C@H]1OC(=O)c2coc3c2[C@@]1(C)C1=C(C3=O)C2CCC(=O)[C@@]2(C)C[C@H]1OC(C)=O (stereo not given in full) | inactive
C[C@]12CCC(=O)C(O)=C1CC[C@@H]1[C@@H]2CC[C@]2(C)C(=O)CC[C@@H]12 | inactive
COc1ccc(C(=O)c2c(C)n(CCN3CCOCC3)c3ccccc23)cc1 | inactive
C[C@@H]1[C@@H](CC(C[C@H]2O[C@@H]3O[C@]4(C)CC[C@@H]5[C@H](C)CC[C@@H]([C@H]2C)[C@@]35OO4)C[S+](=O)([O-])c2ccc(COC(=O)N(C)C)cc2)O[C@@H]2O[C@]3(C)CC[C@H]4[C@H](C)CC[C@@H]1[C@@]24OO3 (stereo not given in full) | 118 nM (active)
Cn1c(CCCC(=O)O)nc2cc(N(CCCl)CCCl)ccc21 | inactive
CC(O)(CS(=O)(=O)c1ccc(F)cc1)C(=O)Nc1ccc(C#N)c(C(F)(F)F)c1 (stereo not given) | inactive
CCCCC/C=C\C/C=C\C/C=C\C/C=C\CCCC(=O)NC1CC1 | inactive
CC1=C2C[C@@H]3[C@@H](CC=C4C[C@@H](O)CC[C@@]43C)[C@@H]2CC[C@]12O[C@H]1C[C@H](C)CN[C@H]1[C@H]2C | inactive
Cn1cc(C2=C(c3cn(C4CCN(Cc5ccccn5)CC4)c4ccccc34)C(=O)NC2=O)c2ccccc21 | inactive
Cc1cc(SCc2sc(-c3ccc(C(F)(F)F)c(F)c3)nc2C)ccc1OCC(=O)O | inactive

Reference: PubChem BioAssay (NCATS)
